# Results published in PubChem BioAssay (NCI).
# This is part of a sample that, as a whole, favours compounds with a hit. Of some 83,000 tested, about 20% had one in any assay.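 48-hour exposure, single concentration, 96-well plates; percent growth endpoint where 0 means no net growth. Active: below 10.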 Unmarked numbers belong to inactive results. Calls of active or inactive are those of the source.
# Legend:
# Assay in all cases: NCI-60 one-dose screen, 48 h (100 = growth as untreated, 0 = no growth, -100 = all killed)
# [1] = test system: BT-549 breast; conditions: 10 µM unless noted
# [2] = test system: MDA-MB-435 melanoma; conditions: 10 µM unless noted
# [3] = test system: SW-620 colon; conditions: 10 µM unless noted
# [4] = test system: MCF7 breast; conditions: 10 µM
# [5] = test system: HCT-116 colon; conditions: 10 µM unless noted
# [6] = test system: HCC-2998 colon; conditions: 10 µM unless noted
# [7] = test system: KM12 colon; conditions: 10 µM unless noted
Structure (SMILES),growth [1],growth [2],growth [3],growth [4],growth [5],growth [6],growth [7]
CC(C)CCNCC(O)Cn1c2ccccc2c2ccccc21 (stereo not given),84.3%,5.65% (active),12.5%,8.76% (active),4% (active),12.1%,15.7%
COC(=O)c1ccc(NC(=O)CSc2nc3ccccc3c(=O)n2-c2ccccc2)cc1,94.4%,104%,105%,106%,97.7%,98.8%,99.8%
O=C(CSc1ccc2nnc(-c3cccc(F)c3)n2n1)Nc1ccc2c(c1)OCO2,88.3%,89.5%,92.8%,36.4%,62.1%,109%,73.5%
CN1C(=O)N(C)C2C1NN=c1s/c(=C\c3c[nH]c4ccccc34)c(=O)n12 (stereo not given),12.3%,102%,28.6%,16%,5.95% (active),27.3%,4.61% (active)
COc1ccc(C2Nc3ncnc(N)c3N=C3c4ccccc4C(=O)C32)cc1 (stereo not given),94.3%,96.9%,103%,95.5%,95.7%,104%,110%
COc1cc(C(=O)Nc2ccc(-c3nc4ccccc4[nH]3)cc2)cc(OC)c1OC,60.6%,-25.2% (active),14.7%,11.6%,24.1%,57.6%,33.8%
CSc1nc2c(c(=O)n1C)N=C1c3ccccc3C(=O)C1C(c1ccccc1)N2 (stereo not given),82.3%,7.03% (active),70.7%,58.7%,71.3%,64.8%,63.5%
Clc1ccc(Nc2nnc(-c3ccc4c(c3)OCO4)o2)cc1,116%,99.9%,102%,93.4%,96.7%,98.6%,99.5%
Cn1c(/C=C(\C#N)c2ccccc2)nc2c(N3CCOCC3)nc(Cl)nc21,-77.2% (active),-84.7% (active),-74.2% (active),-57.7% (active),-78.1% (active),-17.2% (active),-53% (active)
CCOC(=O)C1=C(C)N=c2s/c(=C\c3cc(Cl)ccc3O)c(=O)n2C1c1ccc(OC)cc1 (stereo not given),102%,107%,103%,93.2%,72.2%,98.6%,94.2%
CN(O)c1nc(N(C)O)nc(N2CCOCC2)n1,60.5%,42.5%,52.4%,15.9%,12.2%,40.5%,45.8%
COc1cc(C2C(C#N)=C(N)OC3=C2C(=O)c2ccccc2C3=O)cc(OC)c1OC (stereo not given),41.4%,-19.7% (active),21.5%,18.9%,19.1%,30.4%,13.1%
CCCC(=O)CC(C)=O.CCCC(=O)CC(C)=O.[Cu],111%,109%,106%,92.4%,95.9%,102%,102%
O=C1/C(=C/c2ccc(O)cc2)COc2ccc(O)c(O)c21,57.5%,19.5%,28.4%,13.8%,20.8%,75.7%,19.8%
COC(=O)[C@H]1CCCN1C(=O)[C@H]1CCCN1C(=O)[C@H](Cc1c[nH]c2ccccc12)NC(=S)Nc1cc(C(F)(F)F)cc(C(F)(F)F)c1,97.4%,45.4%,70.4%,32.5%,41%,16.1%,36.4%
COc1ccc(/C(C#N)=C/c2nc3c(N4CCOCC4)nc(Cl)nc3n2C)cc1OC,-15.7% (active),-64.5% (active),-53.7% (active),6.49% (active),-73.2% (active),2.12% (active),-0.417% (active)
COc1ccc(Cn2cc(Cn3cc(C=C4C(=O)NC(=O)NC4=O)c4ccccc43)nn2)cc1,99.5%,90.8%,85.9%,75.8%,80.1%,109%,93%
CC1CCCCN1CCCNC(=O)c1ccc2c(c1)sc1nc(-c3ccc(F)cc3)cn12 (stereo not given),91%,109%,105%,99.5%,89.7%,88.7%,101%
CCOc1cccc(/C=N/NC(=O)C(=O)Nc2cccc(C(F)(F)F)c2)c1O,45.4%,49.6%,32%,11.8%,32%,5.43% (active),27.8%
COc1ccc(/C=C/C(=O)c2ccc(Nc3nc(NCCO)nc(Nc4ccc(Cl)cc4)n3)cc2)cc1,61.3%,65.4%,91.1%,12.9%,19.8%,57.2%,41%
CS(=O)(=O)Nc1ccc(C(=O)NC(C(=O)NO)c2ccc(-c3cccc(F)c3)cc2)cc1 (stereo not given),94.1%,54.5%,51.2%,66.7%,39.1%,62.6%,58.2%
O=c1c(-c2nc3ccccc3[nH]2)cc2ccccc2n1Cc1cn(Cc2ccc(F)cc2)nn1,22.4%,-37% (active),22.1%,14.5%,-13.5% (active),-14.5% (active),9.74% (active)
COc1cc2nc(-c3cccc4cccnc34)nc(NC3CCN(Cc4ccccc4)CC3)c2cc1OC,-65% (active),-93.3% (active),-74.8% (active),-77.2% (active),-63.7% (active),-91% (active),-76% (active)
O=C(NC1CCN(Cc2ccccc2)CC1)c1cc2nc(-c3ccc(Cl)s3)cc(C(F)(F)F)n2n1,66%,-82% (active),-6.12% (active),-68.2% (active),28%,84.2%,37.1%
O=S1(=O)CCN(Cc2ccccc2)CC1,95.7%,97.6%,103%,104%,88.4%,101%,93.9%
